Bioassay records: PubChem, several laboratories
M1 PAM: human CHRM1 positive allosteric modulation | P11229 | CHO-K1 hM1, Fluo-8 calcium fluorescence, ACh EC20; 0% = ACh EC20, 100% = maximal ACh | activation, % at 3 µM | actives 0.088% (n = 360,000) | AID 588819; in the data active = activation above about 19%, passing the limit was not always enough
Target sequence (P11229 whole entry, looked up): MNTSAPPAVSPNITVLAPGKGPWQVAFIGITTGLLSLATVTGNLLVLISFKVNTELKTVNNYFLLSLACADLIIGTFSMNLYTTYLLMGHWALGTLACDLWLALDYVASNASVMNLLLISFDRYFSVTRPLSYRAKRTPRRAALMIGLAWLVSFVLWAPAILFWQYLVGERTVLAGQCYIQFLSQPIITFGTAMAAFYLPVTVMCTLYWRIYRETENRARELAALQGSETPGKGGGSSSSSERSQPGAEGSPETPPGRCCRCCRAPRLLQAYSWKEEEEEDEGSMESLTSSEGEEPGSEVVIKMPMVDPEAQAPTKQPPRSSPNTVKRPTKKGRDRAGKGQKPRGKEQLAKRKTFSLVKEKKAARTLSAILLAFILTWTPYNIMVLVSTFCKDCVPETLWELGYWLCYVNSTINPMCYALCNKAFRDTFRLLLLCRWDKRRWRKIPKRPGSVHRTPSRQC
ATG4B inhibitor: inhibitors of human ATG4B cysteine protease. ATG4B cleavage of LC3-PLA2, NBD-HPC fluorescence, 1 h. inhibition, % at 8.33 µM. actives 0.51% (n = 340,000). AID 504462; in the data active = inhibition above about 40%
M1 antag: human CHRM1 antagonism. P11229. CHO-K1 hM1, Fluo-8 calcium fluorescence, ACh EC80 antagonist. inhibition, % at 3 µM. actives 1.3% (n = 360,000). AID 588852;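 active = percent inhibition above its own plate's cutoff, namely the mean of that plate's compound wells plus 3 SD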;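 note: peak over basal fluorescence ratio during 140 s after agonist addition; 0% = ACh EC80 plus DMSO and 100% = DMSO alone without agonist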
M1 ag: activates human CHRM1 receptor | P11229 | CHO-K1 hM1, Fluo-8 calcium fluorescence, agonist mode; 0% DMSO, 100% acetylcholine EC100 | activation, % at 3 µM | actives 0.33% (n = 360,000) | AID 588814;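 active = activation above the run's mean compound activation plus 3 SD, cut at about 16% in these data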;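 note: peak over basal fluorescence ratio within a 140 s kinetic read after compound addition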
SKN-1 inh: inhibitors of C. elegans SKN-1. C. elegans VP596 Pgst-4::GFP/RFP ratio, acrylamide-induced, 24 h. inhibition, % at 21.8 µM. actives 0.49% (n = 360,000). AID 624304;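 active = interference check ratio from 0.5 to 1.5 plus GFP to RFP signal ratio inhibition reaching or exceeding a fixed threshold, cut at about 30% in these data, passing the limit was not always enough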
Myeloid diff MLP: promotes myeloid progenitor differentiation; ER-HoxA9 myeloid progenitors, lysozyme-GFP differentiation, flow cytometry; calls only at 10 µM; actives 1% (n = 360,000); AID 624256;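 active = normalized GFP-positive differentiation at or above the plate's own cutoff, the solvent-only control mean plus 3 SD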;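 note: cells exposed to compound for four days before flow analysis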
Myeloid diff: promotes myeloid progenitor differentiation. actives 2% (n = 2,300). ER-HoxA9 myeloid progenitors, GFP/Mac1 double-positive flow. shares compounds with Myeloid diff MLP. calls only. AID 651706;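 active = share of green or green-and-red cells above 9 and 9% in run 1 or 4 and 3% in run 2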
GFP autofluor: counter-screen for myeloid differentiation promoters: compound fluorescence. shares compounds with Myeloid diff MLP. ER-HoxA9 myeloid progenitors, no estrogen, GFP autofluorescence flow cytometry; vehicle wells 0%, positive control 100%. fluorescence response, % (no concentration beside the values). actives 7.4% (n = 2,300). AID 651707;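 active = over 5% cells positive for green fluorescent reporter, or over 2% positive for both it and APC stain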;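 note: range taken on the double positive population between DMSO and positive control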
* hit, by the source's call. A selection: hits, their analogues and other compounds. The true share with any hit is near 3.5%.

Screening Cc1cc(C)nc(-n2ncc3c2CC(C)CC3=O)n1 (centres undefined) returned M1 PAM 6, ATG4B inhibitor 9, M1 antag -12, M1 ag -3, SKN-1 inh 2 and Myeloid diff MLP inactive.
Screening COc1cccc(-c2csc(N3CCN(CC(=O)Nc4ccc5c(c4)OCO5)CC3)n2)c1 returned M1 PAM 0, ATG4B inhibitor 7, M1 antag -1, M1 ag -2, SKN-1 inh 17, Myeloid diff MLP inactive, Myeloid diff inactive and GFP autofluor 0.
Screening COc1ccc(N2CCN(Cc3nc4scc(-c5ccccc5)c4c(=O)[nH]3)CC2)cc1 returned M1 PAM 8, ATG4B inhibitor 16, M1 antag 0, M1 ag -2, SKN-1 inh 4 and Myeloid diff MLP inactive.
`COc1ccc(Cl)cc1NC(=O)c1nnn(CC(=O)Nc2ccc(C)c(C)c2)c1N` gave M1 PAM 2, ATG4B inhibitor -5, M1 antag 17, M1 ag -2, SKN-1 inh -1 and Myeloid diff MLP inactive.
For CCOC(=O)Cc1cnc(NC(=O)NC(C(=O)OCC)(c2ccccc2)C(F)(F)F)s1 (centres undefined) the results were M1 PAM 7, ATG4B inhibitor -1, M1 antag 5, M1 ag -3, SKN-1 inh -8, Myeloid diff MLP inactive, Myeloid diff inactive and GFP autofluor 2.
Screening CC[N+]1(C)[C@@H]2CC[C@H]1CC(OC(=O)[C@H]1CCC(C(=O)OC3C[C@H]4CC[C@@H](C3)[N+]4(C)CC)(c3ccccc3)c3ccccc31)C2 (some centres undefined) returned M1 PAM -17, ATG4B inhibitor -4, M1 antag -2, M1 ag -8, SKN-1 inh -11 and Myeloid diff MLP inactive.
`COc1ccc(N(CC(=O)NC2CCCC2)C(=O)Cn2nnc(-c3ccc(C)cc3)n2)cc1OC` gave M1 PAM 18, ATG4B inhibitor 3, M1 antag -10, M1 ag 6, SKN-1 inh 5, Myeloid diff MLP inactive, Myeloid diff inactive and GFP autofluor 1.
For O=C(COc1coc(CN2CCCc3ccccc32)cc1=O)Nc1ccc([N+](=O)[O-])cc1 the results were M1 PAM 6, ATG4B inhibitor 8, M1 antag -6, M1 ag -8, SKN-1 inh -2, Myeloid diff MLP active, Myeloid diff inactive and GFP autofluor 0.
Screening CC(=O)c1cccc(NC(=O)c2cccc3c(-c4cccc(C(N)=O)c4)coc23)c1 returned M1 PAM -13, M1 antag 20, M1 ag 5, SKN-1 inh 3 and Myeloid diff MLP inactive.
For Cc1cc2c3c(c1C)C1(C(=O)N3C(C)(C)CC2C)C(C#N)=C(N)Oc2n[nH]c(C)c21 (centres undefined) the results were M1 PAM 12, ATG4B inhibitor -7, M1 antag -7, M1 ag -4, SKN-1 inh -9, Myeloid diff MLP active, Myeloid diff inactive and GFP autofluor 0.
For c1csc(-c2noc(COc3ccc4c(c3)CCCC4)n2)c1 the results were M1 PAM -2, ATG4B inhibitor 6, M1 antag 13, M1 ag -1, SKN-1 inh 38*, Myeloid diff MLP inactive, Myeloid diff inactive and GFP autofluor 0.
Screening CN1CCC(OC(=O)c2ccccc2)CC1 returned M1 PAM -16, ATG4B inhibitor -6, M1 antag 21, M1 ag -10, SKN-1 inh 25 and Myeloid diff MLP inactive.
COc1cccc(NC(=S)Nc2cccc3ccccc23)c1 was read as M1 PAM 1, ATG4B inhibitor 0, M1 antag -2, M1 ag -2, SKN-1 inh 14, Myeloid diff MLP inactive, Myeloid diff inactive and GFP autofluor 0.
CN1CCN(c2ccc(CNC(=O)c3ccc(-c4ccc(F)c(F)c4)c4ccoc34)cc2)CC1 was read as M1 PAM 11, M1 antag -23, M1 ag -3, SKN-1 inh -29, Myeloid diff MLP active, Myeloid diff inactive and GFP autofluor 2.
Screening Cc1cc(NC(=O)c2cc(-c3ccc4c(c3)OCO4)on2)n(-c2ccccc2)n1 returned M1 PAM 16, ATG4B inhibitor -15, M1 antag -7, M1 ag 2, SKN-1 inh -1, Myeloid diff MLP active, Myeloid diff inactive and GFP autofluor 0.
Screening CCN1CCc2c(sc(NC(=S)NC(=O)c3ccco3)c2C(N)=O)C1 returned M1 PAM 6, ATG4B inhibitor -5, M1 antag 2, M1 ag -3, SKN-1 inh -3, Myeloid diff MLP inactive, Myeloid diff inactive and GFP autofluor 3.
Screening Cc1c(CCOC(=O)CC23CC4CC(CC(C4)C2)C3)sc[n+]1CC(=O)c1ccc(Br)cc1 returned M1 PAM -18, ATG4B inhibitor 9, M1 antag 22, M1 ag -6, SKN-1 inh 14, Myeloid diff MLP active, Myeloid diff inactive and GFP autofluor 0.
COc1cccc(CNC(=O)C2CCCN(c3nc4ccccc4o3)C2)c1 (centres undefined) was read as M1 PAM -1, ATG4B inhibitor 5, M1 antag -1, M1 ag -6, SKN-1 inh 11, Myeloid diff MLP inactive, Myeloid diff inactive and GFP autofluor 0.
For CCN(C(=O)COc1cc(=O)n(CC)c2ccccc12)c1cc(Cl)ccc1OC the results were M1 PAM -10, ATG4B inhibitor -3, M1 antag -1, M1 ag -5, SKN-1 inh 4, Myeloid diff MLP inactive, Myeloid diff inactive and GFP autofluor 17*.
Oc1ccc(Cl)cc1C1=NNC(c2cccs2)C1 (centres undefined) was read as M1 PAM 0, ATG4B inhibitor -8, M1 antag 0, M1 ag -1, SKN-1 inh 19 and Myeloid diff MLP inactive.
Screening O=c1[nH]c2cc(Cl)c(Cl)cc2o1 returned M1 PAM 7, ATG4B inhibitor 3, M1 antag -15, M1 ag 5, SKN-1 inh 10 and Myeloid diff MLP inactive.
Screening O=C1NCN(C2CCCCC2)CN1 returned M1 PAM 9, ATG4B inhibitor -4, M1 antag -4, M1 ag -1, SKN-1 inh -1 and Myeloid diff MLP inactive.
CC1C=CCC2C(=O)N(c3cccc(C(=O)Nc4ccc(F)cc4)c3)C(=O)C12 (centres undefined) was read as M1 PAM -3, ATG4B inhibitor 1, M1 antag 9, M1 ag -2, SKN-1 inh -9 and Myeloid diff MLP inactive.
